According to PubChem BioAssay (Tox21):
Results filed as inconclusive are left out. Activity calls are given as the source filed them. Unless noted, calls follow the shape of the dose curve; as a rule, active = well fitted curve in the direction sought with a large enough effect in the repeat runs; inconclusive = weak or mixed curves; inactive = no such curve, though single readings can be large; an effect the other way counts as inactive or inconclusive.

Legend:
[1] = A CellTox Green Cytotoxicity Assay to monitor cytotoxicity in HepG2 cells - 0 hour (AID 1224882); also: nearly all actives have a fitted effect of over 35% in size
Procedure, shortened: (§1)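 Cytotoxicity was tracked as dead-cell DNA fluorescence in HepG2 cells treated with test compounds at 37 C; each time-point value comes from one kinetic series spanning 0, 8, 16, 24, 32 and 40 h.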

[2] = A CellTox Green Cytotoxicity Assay to monitor cytotoxicity in HepG2 cells - 32 hour (AID 1224883); also: nearly all actives have a fitted effect of over 50% in size; also: potency is read from the fitted curve at half-maximal effect
Procedure, shortened: as §1

[3] = A CellTox Green Cytotoxicity Assay to monitor cytotoxicity in HEK293 cells - 8 hour (AID 1224884); also: nearly all actives have a fitted effect of over 35% in size
Procedure, shortened: (§2)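 Real-time, in one plate: 600 HEK293 cells/well with dead-cell DNA dye, pinned compound after 5 h, 37 C incubation over 40 h; viable cells give no appreciable fluorescence.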

[4] = qHTS RealTime-Glo MT Cell Viability Assay in HepG2 cells - 16 hour (AID 1224885); also: nearly all actives have a fitted effect of over 50% in size
Procedure, shortened: (§3)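 qHTS, HepG2, 600 cells/well, RealTime-Glo (NanoLuc + prosubstrate) added with cells; 5 h preincubation; DMSO compound addition; 37 C; luminescence at 0/8/16/24/32/40 h.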

[5] = qHTS RealTime-Glo MT Cell Viability Assay in HEK293 cells - 24 hour (AID 1224886); also: nearly all actives have a fitted effect of over 50% in size; also: potency is read from the fitted curve at half-maximal effect; as to activity change, negative = cytotoxicity: top concentration of the series differs between compounds
Procedure, shortened: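 Assay medium contained NanoLuc luciferase plus cell-permeant prosubstrate, added with HEK293 cells at 600 cells/well. After 5 h at 37 C/5% CO2 compounds were added; plates stayed at 37 C for 40 h with serial luminescence reads.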

[6] = qHTS RealTime-Glo MT Cell Viability Assay in HEK293 cells - 8 hour (AID 1224887); also: top concentration of the series differs between compounds; nearly all actives have a fitted effect of over 50% in size
Procedure, shortened: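 Kinetic, non-lysing viability readout. Seed HEK293 (600/well) with reagent, incubate 5 h at 37 C/5% CO2, pin 23 nL compound in DMSO, incubate at 37 C, read luminescence at 0, 8, 16, 24, 32, 40 h.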

[7] = qHTS RealTime-Glo MT Cell Viability Assay in HepG2 cells - 0 hour (AID 1224889); also: nearly all actives have a fitted effect of over 50% in size
Procedure, shortened: as §3

[8] = A CellTox Green Cytotoxicity Assay to monitor cytotoxicity in HepG2 cells - 8 hour (AID 1224890); also: nearly all actives have a fitted effect of over 45% in size
Procedure, shortened: as §1

[9] = qHTS assay to identify small molecule antagonists of the estrogen receptor alpha (ER-alpha) signaling pathway using the BG1 cell line in the presence of 0.1 nM 17-beta-estradiol - cell viability counter screen (AID 1259241); also: nearly all actives have a fitted effect of over 40% in size
Procedure, shortened: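 The cell line endogenously expresses full-length ER-alpha and carries four EREs driving luciferase. Cells are cultured 5 days hormone-free, treated 22 hr with compounds and 0.1 nM estradiol, then viability is read by fluorescence.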

[10] = qHTS assay to identify small molecule antagonists of the androgen receptor (AR) signaling pathway using the MDA cell line in the presence of 0.5 nM R1881 - cell viability counter screen (AID 1259242); also: nearly all actives have a fitted effect of over 45% in size
Procedure, shortened: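 Cells seeded at 3,000/well and allowed 5 hr at 37C, 0% CO2 before compound transfer and R1881 (0.5 nM final) addition; 16 hr later, live-cell protease fluorescence indicated cytotoxicity.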

[11] = qHTS assay to identify small molecule phospholipidosis (PLD) inducers (AID 1259344; active = well fitted curve in the direction sought with a large enough effect; an effect the other way counts as inactive or inconclusive)
Procedure, shortened: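 After 4 h attachment on collagen I, HepG2 cells were dosed with compound alongside LipidTOX Red, kept 24 h at 37 C, fixed, and imaged for lamellar phospholipid pits.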

[12] = qHTS assay to identify small molecule HDAC inhibitors (AID 1259364); also: potency is read from the fitted curve at half-maximal effect;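 also: wild-type HCT-116 cells with endogenous class I/II HDAC activity; nearly all actives have a fitted effect of over 45% in size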; as to activity change, negative = inhibition: top concentration of the series differs between compounds
Procedure, shortened: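 HCT-116 wt cells, 1,500/well, overnight attach. Compounds (DMSO) 2 h, 37 °C. HDAC-Glo I/II, 30 min RT. Luminescence.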

[13] = qHTS assay to identify small molecule HDAC inhibitors - cell viability counter screen (AID 1259365)
Procedure, shortened: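 Viability readout: CellTiter-Glo luminescence. Wild-type HCT-116 cells, 2hr compound treatment following overnight attachment at 37 C.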

[14] = qHTS assay to identify small molecule agonists of the sonic hedgehog signaling (Shh) pathway - cell viability counter screen (AID 1259366); also: nearly all actives have a fitted effect of over 50% in size
Procedure, shortened: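 Viability measured fluorometrically (CellTiter-Fluor, 1hr, 37C) in 3T3 Gli1-Luc reporter cells after 23hr compound exposure within a 24hr incubation at 37C/5% CO2.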

[15] = qHTS assay to identify small molecule antagonists of the sonic hedgehog signaling (Shh) pathway - cell viability counter screen (AID 1259367); also: nearly all actives have a fitted effect of over 55% in size
Procedure, shortened: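 Conditioned medium drove Shh signaling in 3T3 Gli1-Luc cells exposed to compounds at 37C and 5% CO2. Viability was determined from CellTiter-Fluor fluorescence, with reagent incubated 1 hr after 23 hr of treatment.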

[16] = qHTS assay to identify small molecule agonists of the sonic hedgehog signaling (Shh) pathway (AID 1259368; calls by dose curve;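 also: NIH/3T3-derived 3T3Gli1-Luc cells carrying a stable Gli1-driven firefly luciferase reporter; series mostly up to about 92 µM; nearly all actives have a fitted effect of over 15% in size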)
Procedure, shortened: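 Following a 24 hr incubation with DMSO-dissolved compounds at 37 C, 5% CO2, Gli1-Luc NIH/3T3-derived cells received luciferase reagent for 30 min at room temperature prior to luminescence measurement.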

[17] = qHTS assay to identify small molecule antagonists of the sonic hedgehog signaling (Shh) pathway (AID 1259369; calls by dose curve; also: nearly all actives have a fitted effect of over 45% in size; also: potency is read from the fitted curve at half-maximal effect)
Procedure, shortened: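 Read-out is luminescence from a firefly luciferase gene controlled by the Gli1 response element, in 3T3Gli1-Luc cells pre-incubated 4hr then exposed to compounds and conditioned medium for 24hr.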

[18] = biological target: Androgen receptor (Homo sapiens) (UniProt P10275); test: qHTS assay to identify small molecule antagonists of the androgen receptor (AR) signaling pathway using the MDA cell line in the presence of 0.5 nM R1881 (AID 1259243); also: nearly all actives have a fitted effect of over 50% in size
Sequence of Androgen receptor (Homo sapiens) (P10275 whole entry, looked up): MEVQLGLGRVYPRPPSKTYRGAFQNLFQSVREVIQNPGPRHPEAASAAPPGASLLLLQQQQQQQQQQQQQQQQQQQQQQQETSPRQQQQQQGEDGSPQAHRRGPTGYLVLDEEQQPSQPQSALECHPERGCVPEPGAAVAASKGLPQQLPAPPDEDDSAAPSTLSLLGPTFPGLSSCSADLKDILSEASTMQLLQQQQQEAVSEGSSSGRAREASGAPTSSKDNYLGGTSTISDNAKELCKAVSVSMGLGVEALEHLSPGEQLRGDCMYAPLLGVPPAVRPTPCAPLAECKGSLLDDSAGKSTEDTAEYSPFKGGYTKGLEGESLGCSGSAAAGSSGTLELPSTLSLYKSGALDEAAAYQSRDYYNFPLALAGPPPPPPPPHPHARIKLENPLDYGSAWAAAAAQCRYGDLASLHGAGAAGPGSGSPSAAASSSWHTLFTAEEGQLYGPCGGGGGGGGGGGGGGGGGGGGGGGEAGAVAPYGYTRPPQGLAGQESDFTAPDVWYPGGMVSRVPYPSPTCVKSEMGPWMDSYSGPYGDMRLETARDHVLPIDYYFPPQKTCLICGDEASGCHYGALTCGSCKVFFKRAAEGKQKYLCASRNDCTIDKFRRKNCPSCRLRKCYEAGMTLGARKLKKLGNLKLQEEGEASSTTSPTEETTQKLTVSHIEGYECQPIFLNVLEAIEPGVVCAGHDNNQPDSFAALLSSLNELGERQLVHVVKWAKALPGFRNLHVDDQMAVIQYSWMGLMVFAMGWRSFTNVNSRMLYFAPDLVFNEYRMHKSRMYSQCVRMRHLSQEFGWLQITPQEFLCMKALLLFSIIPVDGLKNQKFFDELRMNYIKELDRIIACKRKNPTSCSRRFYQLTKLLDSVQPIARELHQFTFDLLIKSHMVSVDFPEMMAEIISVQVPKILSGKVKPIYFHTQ
Procedure, shortened: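 Luminescence from an AR/GR-responsive MMTV-luciferase construct in MDA-kb2 breast carcinoma cells, read 30 min after ONE-Glo, following 16 hr co-treatment with compounds and 0.5 nM R1881.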

[19] = biological target: Estrogen receptor (Homo sapiens) (UniProt P03372); test: qHTS assay to identify small molecule antagonists of the estrogen receptor alpha (ER-alpha) signaling pathway using the BG1 cell line in the presence of 0.1 nM 17-beta-estradiol (AID 1259244); also: nearly all actives have a fitted effect of over 50% in size
Sequence of Estrogen receptor (Homo sapiens) (P03372 whole entry, looked up): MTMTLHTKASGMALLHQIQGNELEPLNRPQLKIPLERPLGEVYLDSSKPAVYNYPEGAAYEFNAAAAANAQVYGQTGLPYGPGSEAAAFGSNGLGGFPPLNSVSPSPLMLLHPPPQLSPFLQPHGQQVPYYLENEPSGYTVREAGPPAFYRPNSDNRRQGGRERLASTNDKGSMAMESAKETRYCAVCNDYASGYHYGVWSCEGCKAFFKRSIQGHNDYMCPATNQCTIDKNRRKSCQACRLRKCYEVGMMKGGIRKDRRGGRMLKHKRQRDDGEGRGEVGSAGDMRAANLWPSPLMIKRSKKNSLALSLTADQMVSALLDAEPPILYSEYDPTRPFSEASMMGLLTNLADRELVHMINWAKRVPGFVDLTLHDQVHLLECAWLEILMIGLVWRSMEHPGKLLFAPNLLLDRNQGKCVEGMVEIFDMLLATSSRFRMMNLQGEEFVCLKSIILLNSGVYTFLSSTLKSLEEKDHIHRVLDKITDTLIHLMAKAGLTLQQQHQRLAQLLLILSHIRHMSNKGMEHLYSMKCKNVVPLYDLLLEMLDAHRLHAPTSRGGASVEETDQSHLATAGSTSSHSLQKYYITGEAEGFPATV
Procedure, shortened: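 Luciferase signal from VM7Luc4E2 ERE-reporter cells, co-dosed with test compound and 0.1 nM final 17beta-estradiol for 22 h, read with ONE-Glo.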

[20] = A CellTox Green Cytotoxicity Assay to monitor cytotoxicity in HEK293 cells - 16 hour (AID 1224888); also: nearly all actives have a fitted effect of over 35% in size
Procedure, shortened: as §2
% is scaled to controls: 0 for no effect and ±100 for the full control effect.

CC(=O)OCC1=C(C(=O)O)N2C(=O)[C@@H](NC(=O)CSc3ccncc3)[C@H]2SC1
inactive: Potency [1] | Potency [2] | Potency [3] | Potency [4] | Potency [5] | Potency [6] | Potency [7] | Potency [8] | Potency [9] | Potency [10] | Potency [11] | Potency [12] | Potency [13] | Potency [14] | Potency [15] | Potency [16] | Potency [17]

Cc1oc(=O)oc1COC(=O)[C@@H]1N2C(=O)[C@@H](NC(=O)[C@H](N)c3ccccc3)[C@H]2SC1(C)C
inactive: Potency [1] | Potency [2] | Potency [3] | Potency [4] | Potency [5] | Potency [6] | Potency [7] | Potency [8] | Potency [9] | Potency [18] | Potency [19] | Potency [12] | Potency [13] | Potency [14] | Potency [15] | Potency [16] | Potency [17]

CC(C)c1ccc(C(=O)N=C(N)N)cc1S(C)(=O)=O
inactive: Potency [1] | Potency [2] | Potency [3] | Potency [4] | Potency [5] | Potency [6] | Potency [7] | Potency [8] | Potency [9] | Potency [19] | Potency [12] | Potency [13] | Potency [14] | Potency [15] | Potency [16] | Potency [17]

C=C(C)C(=O)OCCC(F)(F)C(F)(F)C(F)(F)C(F)(F)C(F)(F)C(F)(F)F
inactive: Potency [1] | Potency [2] | Potency [3] | Potency [4] | Potency [5] | Potency [7] | Potency [9] | Potency [19] | Potency [12] | Potency [14] | Potency [15] | Potency [16] | Potency [17]

CCC(C)(C)C(=O)O
inactive: Potency [1] | Potency [2] | Potency [3] | Potency [4] | Potency [5] | Potency [20] | Potency [7] | Potency [8] | Potency [9] | Potency [18] | Potency [19] | Potency [12] | Potency [13] | Potency [14] | Potency [15] | Potency [16] | Potency [17]

CCCCCCCC(=O)Oc1c(Br)cc(C#N)cc1Br
active: Potency [5] 38.8 µM | Potency [17] 27.2 µM
inactive: Potency [1] | Potency [2] | Potency [3] | Potency [4] | Potency [20] | Potency [7] | Potency [8] | Potency [9] | Potency [10] | Potency [12] | Potency [13] | Potency [14] | Potency [15] | Potency [16]

Nc1ccc(F)cc1
inactive: Potency [1] | Potency [2] | Potency [3] | Potency [4] | Potency [5] | Potency [7] | Potency [9] | Potency [10] | Potency [18] | Potency [19] | Potency [12] | Potency [13] | Potency [14] | Potency [15] | Potency [16] | Potency [17]

COC(=O)Nc1nc2ccc(C(=O)C3CC3)cc2[nH]1
active: Potency [2] 0.952 µM | Potency [12] 23.7 µM
inactive: Potency [1] | Potency [3] | Potency [4] | Potency [6] | Potency [7] | Potency [9] | Potency [10] | Potency [19] | Potency [13] | Potency [14] | Potency [17]

CCOC(=O)N1CCC(Nc2ccc(Cl)cc2N)CC1
inactive: Potency [1] | Potency [2] | Potency [3] | Potency [4] | Potency [6] | Potency [20] | Potency [7] | Potency [8] | Potency [9] | Potency [19] | Potency [12] | Potency [13] | Potency [15]
active: Potency [17] 2.98 µM

CCCCC(CC)COS(=O)(=O)O (centres undefined)
inactive: Potency [1] | Potency [2] | Potency [3] | Potency [4] | Potency [5] | Potency [7] | Potency [8] | Potency [9] | Potency [10] | Potency [19] | Potency [11] | Potency [12] | Potency [13] | Potency [14] | Potency [15] | Potency [16] | Potency [17]

Cc1ccc2c(c1)CCCN2
inactive: Potency [1] | Potency [2] | Potency [3] | Potency [4] | Potency [5] | Potency [20] | Potency [7] | Potency [8] | Potency [10] | Potency [12] | Potency [14] | Potency [15] | Potency [16] | Potency [17]

CC12CC3CC(C)(C1)CC(N)(C3)C2
active: Potency [17] 16.8 µM
inactive: Potency [1] | Potency [2] | Potency [3] | Potency [4] | Potency [5] | Potency [20] | Potency [7] | Potency [8] | Potency [10] | Potency [19] | Potency [11] | Potency [12] | Potency [13] | Potency [15]

C=Cc1ccc(OC(C)=O)cc1
inactive: Potency [1] | Potency [2] | Potency [3] | Potency [4] | Potency [6] | Potency [7] | Potency [8] | Potency [10] | Potency [18] | Potency [19] | Potency [12] | Potency [13] | Potency [14] | Potency [15] | Potency [16] | Potency [17]

BrC(Br)C(Br)Br
inactive: Potency [1] | Potency [2] | Potency [3] | Potency [4] | Potency [5] | Potency [20] | Potency [7] | Potency [8] | Potency [9] | Potency [18] | Potency [19] | Potency [12] | Potency [13] | Potency [14] | Potency [15] | Potency [16] | Potency [17]

CCCCCCCCCCCCCCN(C)C
inactive: cytotoxicity [1] -1.15% [at 15.8 µM] | cytotoxicity increase [2] -7.28% [at 15.8 µM] | cytotoxicity increase [3] -28% [at 15.8 µM] | activity change, negative = cytotoxic [4] -0.238% [at 15.8 µM] | activity change [20] -30.9% [at 15.8 µM, stronger effect = higher value] | activity change, negative = cytotoxicity [7] -19.6% [at 15.8 µM] | cytotoxicity increase [8] -1.47% [at 15.8 µM] | activity change, negative = cytotoxicity [9] 0.479% [at 19 µM] | viability change, negative = cytotoxic [10] -2.29% [at 19 µM] | activity change, negative = inhibition [19] 15.5% [at 19 µM] | activity change, negative = inhibition [12] 1.53% [at 19 µM] | viability change, negative = cytotoxic [14] -0.743% [at 19 µM] | viability change, negative = cytotoxic [15] 4.21% [at 19 µM] | activity change, negative = inhibition [17] 19.6% [at 19 µM]

Cc1ccc2c(c1[N+](=O)[O-])C(=O)c1ccccc1C2=O
inactive: Potency [1] | Potency [2] | Potency [3] | Potency [4] | Potency [6] | Potency [20] | Potency [7] | Potency [8] | Potency [9] | Potency [10] | Potency [19] | Potency [12] | Potency [13] | Potency [14] | Potency [15] | Potency [16] | Potency [17]
